# Measurements as given in PubChem BioAssay.
# The source made the active and inactive calls. Unless noted, how the calls were made is not given here.
# What was measured:
# [1] = system: Wnt5a (protein binding on small-molecule microarray); test: Wnt5a binders on small-molecule microarray, primary screen, biophysical, 635/667 nm fluorescence (AID 1142); conditions: 635 nm fluorescence, higher = more signal;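 further: fluorescence read at 667 nm with signal to noise per printed feature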
# [2] = cell viability in Huh7 cells, primary screen, cytotoxicity control for HCV replication inhibitor project, CellTiter-Glo luminescence, basal, 48 h (AID 1143); conditions: Huh7 HCV replicon, higher = more signal, called active from +8 up or from −8 down;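 further: Huh7 hepatoma cells carrying a hepatitis C replication reporter with no stimulus; test concentration not given here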
# [3] = P. aeruginosa biofilm formation inhibitors, primary screen, PAO1 strain, BacTiter-Glo luminescence, LB-PBS (AID 1144); conditions: 12 h, higher = more signal
# [4] = CREB reporter modulators without forskolin, primary screen, cell-based, PC12, CRE-LacZ reporter, unstimulated (AID 1145); conditions: no forskolin, luminescence, 4.5 h, higher = more signal, called active from +8 up or from −8 down
# [5] = CREB reporter modulators under forskolin, primary screen, cell-based, PC12, CRE-LacZ reporter, forskolin-stimulated (AID 1146); conditions: luminescence, 4.5 h, higher = more signal, called active from +8 up or from −8 down;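 further: PC12 cells with 6xCRE LacZ reporter stimulated by forskolin 10 µM; beta-galactosidase reporter signal reflecting CREB driven transcription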
# [6] = biological target: Streptavidin (Streptomyces avidinii) (UniProt P22629); test: streptavidin binders on small-molecule microarray, primary screen, artefact control for SMM compound annotation, biophysical, 635/667 nm fluorescence (AID 1147); conditions: streptavidin binding, higher = more signal;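 further: signal reflects streptavidin binding to arrayed compounds as a control protein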
# [7] = small-molecule binders of probe aInhba, primary screen, biochemical, small-molecule microarray, 635/667 nm fluorescence (AID 1148); conditions: higher = more signal;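 further: score merges 667nm spot fluorescence with signal-to-noise for antibody binding to printed compounds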
# Torsin-1A (Homo sapiens) [8] = biological target: Torsin-1A (Homo sapiens) (UniProt O14656); test: torsin A binders from cell lysate, primary screen, small-molecule microarray, wild-type, 635/667 nm (AID 1149); conditions: COS7 hTOR1A-WT lysate, 635 nm fluorescence, higher = more signal
# Torsin-1A (Homo sapiens) [9] = biological target: Torsin-1A (Homo sapiens) (UniProt O14656); test: small-molecule binders of mutant TOR1A in lysate, primary screen, cell lysate, small-molecule microarray, COS7 lysate, 635/667 nm fluorescence (AID 1150); conditions: COS7 hTOR1A mutant lysate, 635 nm fluorescence, higher = more signal;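 further: score pools 667 nm emission and signal to noise measuring lysate protein binding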
# [10] = system: Sonic hedgehog protein (Shh); test: small-molecule binders of Shh protein, primary screen, biochemical, small-molecule microarray, 635/667 nm fluorescence (AID 1151); conditions: small-molecule microarray binding, 635 nm fluorescence; higher = more signal;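 further: Shh protein binding to compounds spotted on small-molecule microarray slides; score combines spot fluorescence intensity with signal-to-noise across triplicate slides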
# Chain of Streptavidin (Streptomyces avidinii) (P22629 whole entry, looked up): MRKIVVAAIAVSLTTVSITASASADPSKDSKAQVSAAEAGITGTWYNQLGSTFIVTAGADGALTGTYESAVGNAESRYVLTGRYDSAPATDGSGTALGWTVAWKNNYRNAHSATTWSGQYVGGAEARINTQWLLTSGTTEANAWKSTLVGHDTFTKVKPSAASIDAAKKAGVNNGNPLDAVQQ
# Chain of Torsin-1A (Homo sapiens) (O14656 whole entry, looked up): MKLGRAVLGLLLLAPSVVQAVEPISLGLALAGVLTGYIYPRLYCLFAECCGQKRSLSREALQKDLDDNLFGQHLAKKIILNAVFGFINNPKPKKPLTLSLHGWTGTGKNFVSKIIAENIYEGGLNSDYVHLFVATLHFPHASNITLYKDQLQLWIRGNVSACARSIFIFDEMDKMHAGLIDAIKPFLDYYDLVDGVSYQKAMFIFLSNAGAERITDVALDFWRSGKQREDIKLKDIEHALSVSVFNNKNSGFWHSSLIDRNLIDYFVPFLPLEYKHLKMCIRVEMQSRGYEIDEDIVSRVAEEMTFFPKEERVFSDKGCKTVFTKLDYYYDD
Compound,composite z-score [1],z-score [2],z-score [3],z-score [4],z-score [5],composite z-score [6],composite z-score [7],composite z-score (Torsin-1A (Homo sapiens) [8]),composite z-score (Torsin-1A (Homo sapiens) [9]),composite z-score [10]
Cc1ccc(S(=O)(=O)N2[C@@H](c3ccccc3)C(C(=O)O)=C[C@H]2C(C)(C)C)cc1,0.211,-1.23 (inactive),0.137 (inactive),0.238 (inactive),0.926 (inactive),1.52,0.209,0.391,0.985,0.719
N#Cc1ccc(NN2C(C(O)c3ccc(B(O)O)cc3)C=CC3CN(c4ccccc4)C(=O)C32)cc1 (stereo not given),-0.465,-0.0138 (inactive),-0.454 (inactive),-0.898 (inactive),-0.758 (inactive),0.287,-0.128,-0.0754,0.103,-0.944
COc1ccc(C(=O)Nc2cccc(CN3C(=O)[C@]4(O[C@H](CC(=O)N(CCO)Cc5ccccc5)[C@@H]([Si](C)(C)c5ccc(OC)cc5)[C@@H]4C)c4ccccc43)c2)cc1,0.997,-4.13 (inactive),0.172 (inactive),1.72 (inactive),-1.33 (inactive),0.127,-0.0131,0.0401,0.395,1.48
COCCCNC(=O)[C@@]1(Cc2ccccc2I)c2ccccc2C(=O)N(C2CCCCC2)[C@H]1c1ccc(CO)cc1,0.665,-4.51 (inactive),-1.54 (inactive),0.468 (inactive),-0.175 (inactive),-0.0972,0.115,-0.0751,0.646,1.04
CCCCC=C[C@@H](NC(=O)C(C)(C)C)c1ccccc1,0.5,-2.89 (inactive),0.124 (inactive),-0.185 (inactive),1.67 (inactive),0.761,0.353,0.226,0.487,-0.0371
COC(=O)[C@@]1(Cc2ccc(F)cc2)[C@H]2c3cc(C(=O)N(C)C)n(Cc4ccc(C(F)(F)F)nc4)c3C[C@H]2CN1C(=O)c1ccccc1,0.381,-3.01 (inactive),0.857 (inactive),1.91 (inactive),1.13 (inactive),1.55,0.36,0.516,0.717,0.521
COC(=O)[C@@]1(Cc2ccc(F)cc2)[C@@H]2C(=CC(=O)[C@H]2CC(=O)C(=O)N2CCCC2)CN1C(=O)c1ccccc1,1.74,-4.86 (inactive),0.137 (inactive),-0.189 (inactive),1.86 (inactive),0.696,0.731,0.448,1.01,1.82
COc1ccc([Si](C)(C)[C@H]2[C@H](CCO)O[C@@]3(C(=O)N(Cc4ccccc4)c4ccc(NC(=O)[C@H](C)O)cc43)[C@@H]2C)cc1,0.571,-7.85 (inactive),-1.29 (inactive),20.8 (active),1.12 (inactive),0.0684,0.0659,0.569,0.437,1.33
O=C1c2ccccc2[C@](Cc2ccccc2I)(C(=O)NCCN2CCOCC2)[C@H](c2ccc(CO)cc2)N1Cc1ccccc1C(F)(F)F,0.0104,-3.41 (inactive),0.588 (inactive),0.0909 (inactive),0.655 (inactive),0.515,-0.038,0.717,0.469,0.468
C=C(COC)C(=O)CC[C@H](OC(C)=O)c1ccccc1OCCO,0.0375,-4.1 (inactive),-0.0151 (inactive),6.35 (inactive),4.62 (inactive),-0.955,0.858,2.34,0.851,1.8
COCCCNC(=O)[C@@]1(c2ccc([N+](=O)[O-])cc2)CC(=O)N(C2CCCCC2)[C@@H]1c1ccc(CO)cc1I,0.0398,-3.87 (inactive),0.239 (inactive),0.414 (inactive),-0.543 (inactive),-0.16,0.0575,0.95,1.39,1.81
C=C(COC)C(=O)CC[C@@H](OC(=O)c1ccccc1-c1ccccc1C(=O)O)c1ccccc1OCCO,0.502,-0.714 (inactive),-0.693 (inactive),2.73 (inactive),15.8 (active),-0.695,-0.0762,1.49,0.0126,1.45
CC1C2C(CCCO)=CC(C3C(=O)N(C(N)=O)C(=O)C23)N1Cc1cccc(OC(F)(F)F)c1 (stereo not given),-0.0205,0.897 (inactive),0.206 (inactive),-0.233 (inactive),0.693 (inactive),0.664,-0.0531,0.438,0.6,0.396
O=C1O[C@H](c2ccccc2)[C@H](c2ccccc2)N2[C@H]1[C@@H](C(=O)O)[C@]1(C(=O)Nc3ccc(C#CC4(O)CCCCCC4)cc31)[C@H]2c1ccccc1OCCO,0.455,-2.05 (inactive),1.27 (inactive),17.9 (active),21.5 (active),1.41,0.397,0.541,-0.462,0.721
COC(=O)C(CC#Cc1ccc2c(c1)[C@]1(C(=O)N2)[C@H](C(=O)NC[C@H](O)c2ccccc2)[C@H]2C(=O)O[C@H](c3ccccc3)[C@H](c3ccccc3)N2[C@@H]1c1ccc(O)cc1)C(=O)OC,-0.174,-0.187 (inactive),1.07 (inactive),0.488 (inactive),-0.517 (inactive),-0.765,-0.0736,-0.93,-0.62,0.21
C=CCN1C(=O)[C@@]2(O[C@@H](CCO)[C@H]([Si](C)(C)c3ccc(OC)cc3)[C@H]2C)c2cc(N3CCCCC3=O)ccc21,0.282,-5.3 (inactive),-0.0131 (inactive),13.6 (active),-0.639 (inactive),0.732,0.0471,0.683,0.417,1.6
C=C(C(=O)CC[C@@H](OC(=O)c1ccccc1-c1ccccc1C(=O)O)c1ccc(CO)o1)C(C)C,0.389,-0.115 (inactive),-0.306 (inactive),1.47 (inactive),1.73 (inactive),-0.539,0.0051,1.28,0.317,1.65
C[C@]12C(=O)N(CCO)[C@@H]3C(=O)N(c4ccc(Cl)cc4)CC=CC31O[C@@H]1/C=C\CCCOC(=O)C12 (stereo not given in full),-0.68,0.0051 (inactive),-0.21 (inactive),0.467 (inactive),0.0098 (inactive),-0.542,-0.21,-1.5,-0.706,1.18
O=C1NC(=O)C2C1C=CC(C(O)c1ccc(F)cc1)N2Nc1ccc(Cl)cc1Cl (stereo not given),-0.166,-1.79 (inactive),-0.762 (inactive),0.0535 (inactive),-0.207 (inactive),-0.346,-0.0645,-0.556,-0.348,-0.354
CC(C)Cc1ccc(CN2CC[C@@H](NC(=O)c3ccccc3)C2)cc1,-0.36,-2.65 (inactive),0.241 (inactive),3.31 (inactive),0.603 (inactive),-0.238,-0.157,0.205,0.134,-0.0199
COc1ccc(-c2cc3c(c(CCc4ccccc4)n2)[Si](C(C)C)(C(C)C)O[C@H]3c2ccccc2)cn1,-0.143,-0.248 (inactive),-0.113 (inactive),4.67 (inactive),-0.0122 (inactive),0.547,-0.0762,-0.719,-0.534,0.431
CN1C2C=C(c3ccc(CO)cc3)C(C3C(=O)N(C(N)=O)C(=O)C32)C1C1CC1 (stereo not given),-0.392,0.547 (inactive),-0.522 (inactive),-0.35 (inactive),0.527 (inactive),0.0747,-0.271,0.0973,0.0517,-0.104
C=C(CCCC)/C(=C/C[C@@H](OC(C)=O)c1cccc(OCCO)c1)c1cc(C(=O)OC)ccc1OC,-0.257,-0.917 (inactive),0.198 (inactive),4.5 (inactive),1.48 (inactive),-0.697,-0.0645,0.146,-0.558,1.48
[N-]=[N+]=NCc1ccccc1[C@H]1OC(c2ccc(OCCCO)cc2)=N[C@@]1(CCS(=O)(=O)c1ccccc1)C(=O)O,-0.0632,-0.0569 (inactive),0.637 (inactive),-0.435 (inactive),-0.427 (inactive),0.729,-0.13,-0.359,0.622,-1.37
CC(=O)NCCCC[C@@H]1NC(=O)[C@H]2C[C@@H](C(=O)O)[C@@H](c3cccc(OCCO)c3)N2C1=O,0.847,-0.353 (inactive),-0.814 (inactive),1.94 (inactive),0.0364 (inactive),1.62,-0.153,1.33,1.24,1.59
O=C1C2C=CC(C(O)C3CC=CCC3)N(Nc3ccc([N+](=O)[O-])cc3)C2C(=O)N1c1ccccc1 (stereo not given),0.632,-0.574 (inactive),-0.917 (inactive),1.23 (inactive),1.13 (inactive),0.941,0.74,0.26,0.483,0.606
C=C[C@@H](CO)NS(=O)(=O)c1ccc(Br)cc1,0.236,-2.14 (inactive),-1.74 (inactive),1.54 (inactive),-0.52 (inactive),-0.232,-0.154,-0.0176,-0.354,-0.317
CN(C)C(=O)[C@]1(CCS(=O)(=O)c2ccccc2)N=C(c2ccc(OCCCO)cc2)O[C@@H]1c1ccccc1CN=[N+]=[N-],0.485,-0.915 (inactive),-0.813 (inactive),0.0686 (inactive),0.236 (inactive),1.54,-0.0332,0.408,0.927,-0.405
CCCC=C(CCC)[C@@H](NC(=O)c1ccc(C(=O)OC)cc1)c1ccc(C(=O)OC)cc1,0.41,-2.2 (inactive),0.668 (inactive),1.53 (inactive),1.06 (inactive),0.239,0.18,-0.266,-0.415,-1.35
CC(C)N1CC=CC23O[C@@H]4/C=C\CCCOC(=O)C4[C@H]2C(=O)N(C(C)CO)[C@@H]3C1=O (stereo not given in full),-0.603,0.282 (inactive),-2.11 (inactive),-1.58 (inactive),-0.869 (inactive),-0.938,-0.176,-2.23,-0.913,-0.413
